HPGD inh = blocks human HPGD enzyme activity. P15428. purified HPGD, NADH fluorescence kinetic, PGE2 substrate. Potency, µM, most hits filed as inhibitors. 4.3% of 150,000 active; active = well fitted inhibition curve with a large enough effect, not every such curve was filed as active; inconclusive = small, poorly fitted or top-dose-only effect, or another doubt; inactive = no such curve, though single readings can be large or run the other way
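NADH formation kinetics: reaction with 30 uM PGE2 and 1 mM NAD+ (final), 20 nM enzyme, Tris-HCl pH 8 with Tween 20, after 15 min compound preincubation at room temperature. Fluorescence change, last versus first of five reads.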
Tau ThT inhib = inhibitors of human tau fibril formation, thioflavin T binding. recombinant tau K18 P301L, heparin-induced fibrillization, ThT fluorescence. Potency, µM (highest dose often 57.4 µM), hits mostly inhibitors. 2.1% of 270,000 active. AID 1460; also: nearly all actives have a fitted effect of over 55% in size
Target sequence (P10636 561-689 P618L limits assumed): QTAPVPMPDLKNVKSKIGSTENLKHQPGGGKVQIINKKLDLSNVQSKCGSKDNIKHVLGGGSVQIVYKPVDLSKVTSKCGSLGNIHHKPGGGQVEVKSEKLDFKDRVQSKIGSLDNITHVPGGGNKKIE
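K18 P301L tau (15 uM + 0.24 uM Alexa 594-tagged), heparin 20 uM, NaOAc pH 7, 6 h 37 C; ThT 30 uM, 1 h RT, ex 450/em 510 nm.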
Tau FP inhib = tau fibrillization inhibition (FP); P10636; K18 P301L tau heparin fibrillization, Alexa594 FP, 6 h; Potency, µM (top dose mostly 57.7 µM), most hits filed as inhibitors; 0.39% of 280,000 active; AID 1468; also: nearly all actives have a fitted effect of over 55% in size
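Read-out: fluorescence polarization of Alexa 594-labeled tau (0.24 uM), 555 nm excitation, 632 nm emission. Mixtures held 15 uM unlabeled K18 P301L, compound and 20 uM heparin, pH 7 acetate buffer, incubated 6 hr at 37 C.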
JMJD2E inh = blocks human JMJD2E demethylase activity; B2RXH2; 1.6% of 230,000 active; JMJD2E catalytic domain, FDH-coupled NADH fluorescence (FDH is formaldehyde dehydrogenase); Potency, µM (titrated, usually from 57.1 µM), usual class: inhibitors; active = well fitted inhibition curve with a large enough effect, not every such curve was filed as active; inconclusive = small, poorly fitted or top-dose-only effect, or another doubt; inactive = no such curve, though single readings can be large or run the other way; also: nearly all actives have a fitted effect of over 50% in size
Tau fluor counter = counter-screen for tau fibril formation inhibitors; tau K18 P301L (four-repeat tau fragment) Alexa594 fluorescence, heparin fibrillization; Potency, µM (doses to about 57.7 µM); 0.93% of 280,000 active; AID 1463; also: nearly all actives have a fitted effect of over 55% in size
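Human K18 P301L tau (15 uM unlabeled plus 0.24 uM Alexa 594-labeled, final) in 100 mM sodium acetate pH 7 was mixed with compound and 20 uM heparin and incubated 6 hr at 37 C.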
ALDH1A1 inh = inhibitors of human aldehyde dehydrogenase 1A1. Potency, µM (highest dose often 75.3 µM), usual class: inhibitors. AID 1030. P00352. Purified ALDH1A1, NADH fluorescence, propionaldehyde substrate. 7.3% of 220,000 active; active = well fitted inhibition curve with a large enough effect, not every such curve was filed as active; inconclusive = small, poorly fitted or top-dose-only effect, or another doubt; inactive = no such curve, though single readings can be large or run the other way
Target sequence (P00352 whole entry, looked up): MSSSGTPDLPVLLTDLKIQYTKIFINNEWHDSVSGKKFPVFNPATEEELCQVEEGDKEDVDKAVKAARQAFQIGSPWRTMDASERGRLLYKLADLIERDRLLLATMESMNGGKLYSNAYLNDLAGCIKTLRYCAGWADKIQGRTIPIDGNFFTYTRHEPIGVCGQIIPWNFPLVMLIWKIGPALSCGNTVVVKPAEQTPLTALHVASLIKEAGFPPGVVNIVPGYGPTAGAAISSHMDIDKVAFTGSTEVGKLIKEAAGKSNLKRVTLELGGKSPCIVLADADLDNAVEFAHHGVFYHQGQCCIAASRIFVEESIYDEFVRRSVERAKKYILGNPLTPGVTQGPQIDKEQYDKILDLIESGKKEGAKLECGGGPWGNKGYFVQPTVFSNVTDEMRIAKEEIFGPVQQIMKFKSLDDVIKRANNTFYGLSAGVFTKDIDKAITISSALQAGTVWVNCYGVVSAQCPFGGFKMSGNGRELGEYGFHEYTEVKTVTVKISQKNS
A number is an active result; n = inactive; u = inconclusive; x = no result shown; [ ] = another dose, or the depositor's remark. Sampled rows, rich in hits. Any-hit rate of the full collection: about 9.9%. Unless noted, calls follow the shape of the dose curve; as a rule, active = well fitted curve in the direction sought with a large enough effect; inconclusive = small, poorly fitted or top-dose-only effect, or another doubt; inactive = no such curve, though single readings can be large; an effect the other way counts as inactive or inconclusive.

SMILES	HPGD inh	Tau ThT inhib	Tau FP inhib	JMJD2E inh	Tau fluor counter	ALDH1A1 inh
COc1ccccc1NC(=O)c1oc2ccccc2c1NC(=O)c1cccc(OC)c1OC	x	n	u	x	u	x
COc1cccc(CN2CCNC(=O)C2CC(=O)N(C)Cc2cnccn2)c1OC (centres undefined)	x	n	n	n	n	n
Cc1cccc(CN2CCN(C(=O)CCl)CC2)c1	x	n	n	n	n	0.32µM
O=C(O)C1CCCN1C(=O)c1cncc(Br)c1 (centres undefined)	n	n	n	n	n	20µM
CCOC(=O)c1cccc(NC(=S)NCc2ccc(C)cc2)c1	x	n	u	n	u	u
Cn1cccc1C(=O)N1CCC2(CCCN(C(=O)Nc3cccc(C#N)c3)C2)CC1	n	x	x	x	x	n
COc1cccc(/C=N/NC(=O)CC2C(=O)NN=C2C)c1OC (centres undefined)	u	n	n	u	n	u
Cc1ccc(NC(=O)CN2C(=O)c3ccccc3Sc3ccc(C(=O)N4CCOCC4)cc32)cc1F	x	n	n	x	n	x
Cc1ccc(Nc2nnns2)cc1C	22.4µM	u	n	n	n	3.98µM
CCOc1ccccc1CNc1ncnc2onc(-c3ccc(F)cc3)c12	x	n	n	x	n	x
CC1(C)CC(=O)C(C=Nc2cccc(/N=C/C3=C(O)CC(C)(C)CC3=O)n2)=C(O)C1	n	n	n	n	n	3.55µM
Cc1cccc(OCC(=O)Nc2nnc(S(=O)(=O)N3CCc4ccccc43)s2)c1	x	u	n	x	n	x
Cc1cc(C(F)F)n2ncc(C(=O)NCc3ccc(F)cc3)c2n1	x	x	n	n	n	x
CC(=O)Nc1ccc2nc(NS(=O)(=O)c3ccc(C)cc3)sc2c1	x	u	n	n	n	n
Fc1ccc(CN2CCCCCCC2)cc1F	n	n	n	n	n	17.8µM
COCc1cc(O)c(O)c(O)c1-c1c(COC)cc(O)c(O)c1O	x	3.2µM	6.3µM	x	u	u
NC(=O)C1CCN(c2cc(Cl)ccc2[N+](=O)[O-])CC1	x	u	n	n	n	x
CCC[C@H](Sc1nc(N)nc2nc[nH]c12)C(=O)O	n	x	x	x	x	n[13.5 µM]
Cc1ccc(NC(=O)c2ccco2)c(OCc2cc(=O)n3cc(C)sc3n2)c1	x	n	n	x	n	x
Oc1ccc2ccccc2c1/C=N/n1cnnc1	n	u	n	n	n	n
O=C1c2ccccc2C(=O)N1Cc1nn2c(-c3ccc(Cl)cc3)nnc2s1	n	n	n	n	n	14µM
O=C(c1cc([N+](=O)[O-])ccc1N1CCCC1)N1CCCCC1	x	n	n	n	n	n
CN(C)c1ccc(-c2nc(NC3CCNCC3)c3ccccc3n2)cc1	n	u	n	u	u	n
c1coc(-c2nc3n(n2)C2(CCCCC2)[C@@H]2CCCC[C@@H]2N3)c1	x	n	n	x	n	x
CCc1ccc(C(=O)NCc2cccs2)s1	18µM	n	n	n	n	n
SMILES	HPGD inh	Tau ThT inhib	Tau FP inhib	JMJD2E inh	Tau fluor counter	ALDH1A1 inh
CCOc1ccc2sc(NS(=O)(=O)c3ccc(OC)c(OC)c3)nc2c1	15.8µM	u	n	n	n	u
O=C(c1ccco1)N1CCN(C(=O)c2cc(-c3ccccn3)nc3ccccc23)CC1	n	n	n	n	n	3.5µM
N#Cc1c(NC(=O)C2CC=CCC2C(=O)O)sc2c1CCCCCC2 (centres undefined)	17.8µM	n	n	n	n	u
Cc1cc(Nc2cccc(Cl)c2)nc2ccc(NC(=O)Cc3ccc(Cl)cc3)cc12	x	u	u	x	3.5µM[quencher]	x
S=C(NCc1ccc2[nH]c3c(c2c1)CCCC3)Nc1ccccc1	n	u	n	n	12.6µM[quencher]	n
Cc1nnc(NC(=O)C2CCCN2S(=O)(=O)c2ccc(Cl)cc2)s1 (centres undefined)	x	n	n	n	n	n
CSc1cccc(NC(=O)C2(S(=O)(=O)c3ccc(C)cc3)CC2)c1	x	n	n	n	n	n
O=C1CC(c2nnc(Cc3cccc(Cl)c3)o2)CN1c1ccccc1 (centres undefined)	x	n	n	x	n	x
O=C(c1ccco1)n1c(=S)nc2ccccn21	11.2µM	u	u	u	n	20µM
COc1cc(/C=N/NC(=Nc2ccc(C)cc2)c2nc3ccccc3s2)ccc1O	n	u	n	n	11µM[quencher]	n
CC[n+]1c(/C=C2\Sc3ccccc3N2C)ccc2cccc(C)c21	x	20µM	u	n	n	u
CNC1C(OC2C(O[C@@H]3C(O)C(O)[C@@H](N=C(N)N)C(O)C3N=C(N)N)OC(C)[C@@]2(O)CO)OC(CO)C(O)C1O (some centres undefined)	n	n	n	n	n	n
C=C(C)CN=C1NN=C(c2cc(C)n(-c3ccc(C)cc3)c2C)CS1	n	u	n	n	n	12.6µM
Cc1ccc(-c2c(C(=O)NC(C)C)oc(=O)c3ccccc23)cc1	x	n	n	n	n	1.4µM
Cc1nnc(NC(=O)C2CCN(c3nnnn3-c3ccccc3)CC2)s1	n	n	n	n	n	20µM
Nc1c(C(=O)Nc2ccccc2Cl)nnn1Cc1cccc(Cl)c1	x	n	u	x	n	x
COc1cc(OC)c2c(-c3ccccc3)cc(=O)oc2c1	x	n	n	n	n	14.1µM
COc1cccc(CNc2ccccc2O)c1OCc1ccccc1F	x	u	n	u	u	14µM
c1ccc(-c2nnc3sc(CN4CCc5ccccc54)cn23)cc1	11.2µM	n	n	n	n	u
O=S(=O)(NCCC1=CCCCC1)c1cccc(S(=O)(=O)N2CCOCC2)c1	x	n	n	n	n	10µM
CCc1ccc(OCC(=O)O/N=C(\N)Cc2ccc([N+](=O)[O-])cc2)cc1	n	u	n	n	n	u
C=CCOC(=O)C1=C(C)NC(SCC(=O)OCC)=C(C#N)C1c1ccc(O)c(OC)c1 (centres undefined)	n	u	n	n	n	u
O=C(CSc1nnnn1C1CCCCC1)N1CCc2ccccc21	n	n	n	n	n	n
CCC1(c2ccc(F)cc2)NC(=O)N(CC(=O)Nc2cc(S(=O)(=O)N(C)C)ccc2Cl)C1=O (centres undefined)	x	n	n	n	n	n
C=CCOC(=O)C1=C(C)NC(SC)=C(C#N)C1c1ccc(OCC)cc1 (centres undefined)	x	n	n	u	u	20µM
SMILES	HPGD inh	Tau ThT inhib	Tau FP inhib	JMJD2E inh	Tau fluor counter	ALDH1A1 inh
Cc1noc(NS(=O)(=O)c2ccc(N/C=C/C(=O)c3ccc(F)cc3)cc2)c1C	x	u	n	n	n	n
O=c1n(-c2ccccc2)c(=O)n2n1CC(O)C2	x	n	n	n	n	n
N#Cc1c(-c2ccc(Cl)cc2)nc2n(c1=O)CCCS2	n	n	n	n	n	u
COc1cc(OC)c(NS(=O)(=O)c2cc3c(cc2C)NC(=O)CO3)cc1Cl	x	n	n	x	n	x
O=Cc1cn(-c2ccccc2)nc1-c1cccnc1	x	n	n	n	n	n
O=C(Nc1nnc(CSCc2ccccc2F)s1)c1cccc([N+](=O)[O-])c1	u	n	n	n	n	25.1µM
N=C(N)SC(c1ccccc1)c1ccccc1	n	x	x	x	x	n[13.5 µM]

Screening results as filed in PubChem BioAssay.
